# In PubChem BioAssay (NCATS):
# Where “and” joins values, the source holds several entries; their conditions need not be identical. Equal values may be shown once. Results filed as inconclusive are left out. Calls of active or inactive are those of the source. Unless noted, the call rests on the fitted dose curve; in most records, active means well fitted curve in the direction sought with a large enough effect; inconclusive means small, poorly fitted or top-dose-only effect, or another doubt; inactive means no such curve, though single readings can be large; an effect the other way counts as inactive or inconclusive.
# Assays:
# [1] = qHTS Assay for Lipid Storage Modulators (AID 1519; calls by dose curve; on activity change, negative = inhibition: on the % scale 0 is the no-effect control and ±100 the full control effect); details: Drosophila S3 cells, BODIPY lipid droplet/cell ratio, laser cytometry, cells loaded with oleic acid
# Summary of the method: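 Cells seeded at 5,000 per well were treated with compounds over a concentration series and loaded with oleic acid (400 uM, as added). Lipid droplet fluorescence (488 nm excitation, 500-530 nm channel) was read by laser-scanning cytometry and normalized to 20 uM Triacsin C.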
# [2] = molecular target: Alpha-galactosidase A (Homo sapiens) (UniProt P06280); experiment: Counterscreen for Glucocerebrosidase Inhibitors: qHTS Assay for Human alpha-Galactosidase at pH 4.5 (AID 992); further: 0% is about no effect
# Alpha-galactosidase A (Homo sapiens), sequence (P06280 whole entry, looked up): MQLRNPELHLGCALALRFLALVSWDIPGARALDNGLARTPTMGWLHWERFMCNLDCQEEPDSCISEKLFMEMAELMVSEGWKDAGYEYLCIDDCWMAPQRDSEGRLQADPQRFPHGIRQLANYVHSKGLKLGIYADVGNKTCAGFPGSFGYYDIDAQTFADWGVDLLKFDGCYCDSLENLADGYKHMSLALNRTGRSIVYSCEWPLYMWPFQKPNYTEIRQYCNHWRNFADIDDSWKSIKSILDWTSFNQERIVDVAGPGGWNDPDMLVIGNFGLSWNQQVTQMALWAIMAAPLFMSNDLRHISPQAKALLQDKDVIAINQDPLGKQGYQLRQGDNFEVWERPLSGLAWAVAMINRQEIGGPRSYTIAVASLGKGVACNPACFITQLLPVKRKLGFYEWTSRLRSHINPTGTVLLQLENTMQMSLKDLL
# Summary of the method: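 Quantitative HTS: compounds tested from 0.7 nM up to 77 uM against 2 nM enzyme with 80 uM 4-MU alpha-D-galactopyranoside. The 20 min room-temperature reaction is stopped with 1M NaOH/1M glycine, pH 10.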
# [3] = molecular target: alpha-glucosidase (Oryza sativa, rice) (UniProt Q653V4); experiment: Counterscreen for Glucocerebrosidase Inhibitors: qHTS Assay for Rice alpha-Glucosidase at pH 5.0 (AID 997);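 further: 0% = full activity with enzyme and -100% = basal without enzyme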
# Summary of the method: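 Rice alpha-glucosidase (4 nM final) with 400 uM 4-methylumbelliferyl-alpha-D-glucopyranoside in citrate buffer pH 5.0, 20 min at room temperature, stopped at pH 10; fluorescence 365/440 nm, compounds 0.7 nM–77 uM, AC50 from Hill fits.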
# [4] = molecular target: DNA repair nuclease/redox regulator APEX1 (Homo sapiens) (UniProt P27695); experiment: qHTS Validation Assay for Inhibitors of the Human Apurinic/apyrimidinic Endonuclease 1 (APE1) (AID 1705;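 further: TAMRA fluorescence gain over two minutes as APE1 cuts a quenched THF abasic duplex; on the % scale 0 is the no-effect control and ±100 the full control effect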)
# DNA repair nuclease/redox regulator APEX1 (Homo sapiens), sequence (P27695 whole entry, looked up): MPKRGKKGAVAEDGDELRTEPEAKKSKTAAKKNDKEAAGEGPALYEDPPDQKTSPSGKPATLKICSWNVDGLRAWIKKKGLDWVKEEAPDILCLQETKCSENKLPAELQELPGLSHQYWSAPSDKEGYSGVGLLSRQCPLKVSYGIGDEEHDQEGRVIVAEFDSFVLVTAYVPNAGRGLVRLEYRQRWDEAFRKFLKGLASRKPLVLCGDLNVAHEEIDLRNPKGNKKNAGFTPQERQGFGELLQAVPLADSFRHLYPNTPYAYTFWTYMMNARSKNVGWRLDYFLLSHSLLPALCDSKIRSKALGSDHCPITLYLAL
# Summary of the method: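 Endonuclease activity of human APE1 is followed as dequenching when the enzyme incises a tetrahydrofuran abasic site in a short duplex labelled 5'-TAMRA/3'-BHQ-2 (50 nM final), after 15 min enzyme–compound preincubation at room temperature.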
# [5] = Counterscreen for APE1 Inhibitors: Fluorescent Dye Displacement Validation Assay (AID 1707);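 further: plate controls were ThO with dsDNA and no compound for no effect and ThO without dsDNA for full effect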
# Summary of the method: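 Compounds are scored by their ability to displace Thiazole Orange (250 nM) from a 50 nM TAMRA-tagged duplex bearing a tetrahydrofuran abasic site. Buffer is 50 mM Tris-HCl pH7.5, 50mM NaCl, 2 mM MgCl2, 0.01% Tween-20.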
# [6] = qHTS for differential inhibitors of proliferation of Plasmodium falciparum line 7G8 (AID 1815);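 further: parasite growth measured after three days of incubation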; further: potency means the concentration at half of the fitted maximal effect;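 on activity change, negative = inhibition: plate controls were vehicle wells for no effect and reference inhibitor wells for full effect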
# [7] = qHTS for differential inhibitors of proliferation of Plasmodium falciparum line GB4 (AID 1816); details: Potency: Plasmodium falciparum GB4 proliferation inhibition;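 further: parasite growth measured after 72 h incubation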; further: potency means the concentration at half of the fitted maximal effect;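 on activity change, negative = inhibition: 0% = vehicle DMSO and -100% = reference inhibitor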
# [8] = qHTS for differential inhibitors of proliferation of Plasmodium falciparum line 3D7 (AID 1876); further: potency means the concentration at half of the fitted maximal effect
# [9] = qHTS for differential inhibitors of proliferation of Plasmodium falciparum line D10 (AID 1877);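 further: parasites grown with compound for 72 h before DNA staining; plate controls were vehicle wells for no effect and reference inhibitor wells for full effect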
# [10] = qHTS for differential inhibitors of proliferation of Plasmodium falciparum line Dd2 (AID 1882); details: Potency: Plasmodium falciparum Dd2 proliferation inhibition; further: nearly all actives have a fitted effect of over 65% in size; further: potency means the concentration at half of the fitted maximal effect;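 on activity change, negative = inhibition: plate controls were DMSO vehicle for no effect and 0.29 µM artemisinin for full effect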
# Summary of the method: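 Dd2-infected erythrocytes (0.3% parasitemia, 2.5% hematocrit final) incubated with compound 72 h at 37 C, 5% CO2; lysed with saponin/Triton buffer containing SYBR Green I, incubated overnight in the dark, then read by fluorescence (485/535 nm). Normalized to 0.29 uM artemisinin and DMSO.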
# [11] = qHTS for differential inhibitors of proliferation of Plasmodium falciparum line W2 (AID 1883); details: Potency: Plasmodium falciparum W2 proliferation inhibition;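 further: parasites grown with compound for 72 h before lysis and staining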; further: potency means the concentration at half of the fitted maximal effect;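 on activity change, negative = inhibition: 0% = vehicle wells and -100% = control inhibitor wells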
# [12] = qHTS for differential inhibitors of proliferation of Plasmodium falciparum line HB3 (AID 1886); details: Potency: Plasmodium falciparum HB3 proliferation inhibition;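 further: parasites grown with compound for 72 h before SYBR Green readout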; further: potency means the concentration at half of the fitted maximal effect;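 on activity change, negative = inhibition: plate controls were vehicle for no effect and reference inhibitor for full effect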
# [13] = molecular target: Endonuclease 4 (Escherichia coli (strain K12)) (UniProt P0A6C1); experiment: Counterscreen for APE1 Inhibitors: qHTS Validation Assay for Inhibitors of Endonuclease IV (AID 1708); further: on the % scale 0 is the no-effect control and ±100 the full control effect
# Summary of the method: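 Concentration-response counterscreen run identically to the APE1 assay: 15 min room-temperature preincubation of 2 nM enzyme with compound, reaction started with 50 nM quenched abasic DNA, progress taken from kinetic fluorescence.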
# [14] = qHTS Assay for Modulators of Human Peripheral Myelin Protein 22 (PMP22) Expression/Activity (AID 1967; active means well fitted curve in the direction sought with a large enough effect in the signal ratio; the % refers to the signal ratio;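 further: 0% = untreated cells and 100% end not stated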)
# Summary of the method: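 Quantitative HTS in a mouse Schwann cell line expressing dual click beetle luciferases: Pmp22 promoter (green) and control EF-alpha promoter (red). After 24h treatment, corrected green/red signal ratio gave %Activity relative to untreated cells.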
# [15] = measured here: cell count channel max response
# [16] = measured here: lipid channel max response
smiles,measurement,setting,value
COc1ccc(CCN2CCC(Nc3nc4ccccc4n3Cc3ccc(F)cc3)CC2)cc1,"activity change, negative = inhibition",[1]; at 25.7 µM (top of the series),-7.48% (inactive)
same,"activity change, negative = inhibition",[1]; at 57.5 µM (top of the series),12.8% (inactive)
same,max response,[1]; [15],-13.7% and 8.29%
same,max response,[1]; [16],-24.1% and 21%
C[N+]1(CCCCC[N+]2(C)CCCC2)CCCC1,outcome,[2],inactive
same,outcome,[3],inactive
same,"activity change, negative = inhibition",[1]; at 25.7 µM (top of the series),-1.41% (inactive)
same,"activity change, negative = inhibition",[1]; at 57.5 µM (top of the series),3.44% (inactive) and 1.51% (inactive)
same,max response,[1]; [15],-13.3% and 5.22% and -4.18%
same,max response,[1]; [16],-15.5% and 11.1% and -3.95%
same,Potency,[4],inactive
same,outcome,[5],inactive
same,Potency,[6],inactive
same,Potency,[7],inactive
same,Potency,[8],inactive
same,Potency,[9],inactive
same,Potency,[10],inactive
same,Potency,[11],inactive
same,Potency,[12],inactive
CC(O)(P(=O)(O)O)P(=O)(O)O,"activity change, negative = inhibition",[1]; at 25.7 µM (top of the series),2.54% (inactive)
same,max response,[1]; [15],-3.25%
same,max response,[1]; [16],-0.531%
CN1CCN(C(c2ccccc2)c2ccccc2)CC1,"activity change, negative = inhibition",[1]; at 25.7 µM (top of the series),-2.7% (inactive)
same,"activity change, negative = inhibition",[1]; at 57.5 µM (top of the series),7.26% (inactive)
same,max response,[1]; [15],-1.91% and 18%
same,max response,[1]; [16],-3.01% and 29.7%
C[C@@H]1C(=O)NC2=Nc3cccc(Cl)c3CN21,outcome,[2],inactive
same,outcome,[3],inactive
same,"activity change, negative = inhibition",[1]; at 57.5 µM (top of the series),2.07% (inactive)
same,max response,[1]; [15],-20.8%
same,max response,[1]; [16],-17.8%
same,Potency,[4],inactive
same,outcome,[5],inactive
same,outcome,[13],inactive
same,Potency,[6],inactive
same,Potency,[8],inactive
same,Potency,[9],inactive
same,Potency,[10],inactive
same,Potency,[12],inactive
same,outcome,[14],inactive
Nc1nc2ncc(CNc3ccc(C(=O)N[C@@H](CCC(=O)O)C(=O)O)cc3)nc2c(=O)[nH]1,"activity change, negative = inhibition",[1]; at 25.7 µM (top of the series),-2.19% (inactive)
same,"activity change, negative = inhibition",[1]; at 57.5 µM (top of the series),8.45% (inactive)
same,max response,[1]; [15],-7.62% and 6.6%
same,max response,[1]; [16],-8.4% and 15.7%
C[C@H](O)C(=O)Nc1c(I)c(C(=O)NC(CO)CO)c(I)c(C(=O)NC(CO)CO)c1I,"activity change, negative = inhibition",[1]; at 25.7 µM (top of the series),-3.5% (inactive)
same,max response,[1]; [15],-8.47%
same,max response,[1]; [16],-9.62%
CNCCC=C1c2ccccc2CCc2ccccc21,outcome,[2],inactive
same,outcome,[3],inactive
same,"activity change, negative = inhibition",[1]; at 25.7 µM (top of the series),-2% (inactive)
same,"activity change, negative = inhibition",[1]; at 57.5 µM (top of the series),7.28% (inactive)
same,max response,[1]; [15],-0.512% and 24.9%
same,max response,[1]; [16],-6.43% and 39.3%
same,Potency,[4],inactive
same,outcome,[5],inactive
same,outcome,[13],inactive
same,Potency,[6],7.08 µM (active)
same,Potency,[7],5.62 µM (active)
same,Potency,[8],11.2 µM (active)
same,Potency,[10],2.82 µM (active)
same,Potency,[11],2.24 µM (active)
same,Potency,[12],11.2 µM (active)
NCCCC[C@H](N[C@@H](CCc1ccccc1)C(=O)O)C(=O)N1CCC[C@H]1C(=O)O,"activity change, negative = inhibition",[1]; at 25.7 µM (top of the series),0.781% (inactive)
same,max response,[1]; [15],1.7%
same,max response,[1]; [16],0.636%
CN1CCC(=C2c3ccccc3Sc3ccccc32)CC1,"activity change, negative = inhibition",[1]; at 25.7 µM (top of the series),-2.77% (inactive)
same,"activity change, negative = inhibition",[1]; at 57.5 µM (top of the series),13.8% (inactive)
same,max response,[1]; [15],3.5% and 5.85%
same,max response,[1]; [16],-0.527% and 23.3%
CCCCOc1ccc(OCCCN2CCOCC2)cc1,"activity change, negative = inhibition",[1]; at 25.7 µM (top of the series),-0.243% (inactive)
same,max response,[1]; [15],-13.4%
same,max response,[1]; [16],-13.4%
